Assay outcomes: PubChem, National Center for Advancing Translational Sciences (NCATS)
FH mod – Identification of activators of human fumarate hydratase by quantitative high-throughput screening; Fumarate hydratase, mitochondrial (Homo sapiens), P07954; FH coupled MDH/diaphorase resazurin fluorescence, 15 min; Potency, µM (top dose mostly 79.9 µM), for the others: at the highest dose activity change, negative = inhibition, most hits filed as inhibitors; 0.22% of 54,000 active; AID 1347055, 2019; also: potency is read from the fitted curve at half-maximal effect; % is scaled to controls: 0 for no effect and ±100 for the full control effect; the screen sought activators but most active calls are inhibition curves; nearly all actives have a fitted effect of over 45% in size
DRV1 agonist – activates human resolvin D1 receptor GPR32; 2.5% of 48,000 active; CHO-K1 GPR32 beta-arrestin PathHunter luminescence, 90 min; zero percent set by DMSO-only wells; O75388; activation, % at 76.9 µM;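 active = activation of at least 60% and not above a set upper limit, about 1 call in 100 departs from these limits; inconclusive = activation of 40% to 60%, or above that upper limit; inactive = activation under 40%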; also: 0% is about no effect
Target sequence (O75388 whole entry, looked up): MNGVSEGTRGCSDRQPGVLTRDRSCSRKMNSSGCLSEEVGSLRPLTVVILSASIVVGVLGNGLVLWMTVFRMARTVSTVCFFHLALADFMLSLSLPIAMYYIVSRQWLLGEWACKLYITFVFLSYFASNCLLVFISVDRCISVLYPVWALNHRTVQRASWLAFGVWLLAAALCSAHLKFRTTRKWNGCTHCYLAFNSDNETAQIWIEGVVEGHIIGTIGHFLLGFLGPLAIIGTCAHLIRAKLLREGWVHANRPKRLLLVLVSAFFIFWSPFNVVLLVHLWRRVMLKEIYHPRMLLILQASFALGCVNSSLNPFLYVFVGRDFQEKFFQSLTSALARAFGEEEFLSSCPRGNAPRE
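Using DMSO wells as EC0, agonist-induced signal was taken as chemiluminescence from beta-Gal reconstituted upon beta-arrestin recruitment to GPR32 in CHO-K1 cells after 90 min compound treatment.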
OvCa metastasis – inhibitors of ovarian cancer cell adhesion and invasion in omental model | Potency, µM (series often up to 45.8 µM), for inactives: top-dose activity change, negative = inhibition, most hits filed as inhibitors | SKOV3ip1-GFP adhesion/invasion on 3D omental model, fluorescence | 0.1% of 46,000 active | AID 1963576;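 also: potency is read from the fitted curve at half-maximal effect; plate controls were DMSO wells for no effect and tomatine positive control wells for full effect; nearly all actives have a fitted effect of over 65% in size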
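qHTS, 4-pt dose (0.36-46 umol/L); SKOV3ip1-GFP, 1,200 cells/well, no FBS; primary omental fibroblast/mesothelial co-culture 48 h pre-grown; 2 h RT + 16 h 37 C; PBS wash, 4% PFA; GFP count 488/509 nm.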
NTMT1 inh – NTMT1 methyltransferase inhibition; Q9BV86; NTMT1 MTase-Glo SAH luminescence, purified enzyme; Potency, µM (series often up to 114 µM), for inactives: at the highest dose activity change, negative = inhibition, usual class: inhibitors; 2.5% of 59,000 active;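 also: potency is read from the fitted curve at half-maximal effect; plate controls were DMSO vehicle for no effect and no enzyme for full effect; nearly all actives have a fitted effect of over 65% in size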
Numbers without * were called inactive; i = inactive; ? = inconclusive; . = not tested or not shown; ! = not confirmed by another sample; [ ] = dose if it differs, or a comment. Rows were chosen to be rich in hits. Some 3.8% of all compounds tested hit in one or more screens of this group. Unless noted, calls follow the shape of the dose curve; as a rule, active = well fitted curve in the direction sought with a large enough effect; inconclusive = small, poorly fitted or top-dose-only effect, or another doubt; inactive = no such curve, though single readings can be large; an effect the other way counts as inactive or inconclusive.

SMILES	FH mod	DRV1 agonist	OvCa metastasis	NTMT1 inh
O=C(O)c1cc(O)c(O)c(O)c1	-14%[53.3 µM]	36	.	?
Cc1ccc(O)c([C@H](CCN(C(C)C)C(C)C)c2ccccc2)c1	0%[53.3 µM]	-6	.	?
O=C(Cn1c(=O)n2nc(-c3cccc(F)c3)nc2c2ccccc21)NCc1ccc(Cl)cc1	-7%	22	i	-4%
Cc1ccc(C)c(NC(=O)Cn2ncc3c(C)n(Cc4ccc(F)cc4)c(C)c3c2=O)c1	-5%	-9	?	?
CC(C)(C)c1ccc(-c2nc(SCC(=O)Nc3ccc(Cl)cc3)[nH]c(=O)c2C#N)cc1	?	3	3%	20µM*
Nc1cc(C(F)(F)F)ccc1S	-19%[53.3 µM]	31	.	8.9µM*
O=C(Nc1ccc(C(=O)Nc2nccs2)cc1)c1ccc2ccccc2c1	.	.	.	-7%
CCOC(=O)c1cc(-c2ccccc2)n(CCCC(=O)Nc2cccc(Cl)c2C)c1C	-15%	-19	?	12%
O=C(CSc1nc2c([nH]c3ccccc32)c(=O)n1-c1ccccc1F)Nc1cccc(C(F)(F)F)c1	?	-12	48%	-2%
Cc1ccc(NC(=O)CC(c2ccc(F)cc2)N2Cc3ccccc3C2=O)cc1C (stereo not drawn)	.	-3	-2%	.
COc1ccc(OC)c(CNC(=O)c2ccc3c(c2)c(C)c(C)n3C)c1	-13%	-24	-8%	89µM*
Cc1cccc(C(=O)NCCc2sc(-c3ccccc3)nc2C)c1	-8%	78*	9%	?
CCc1ccc(NC(=O)Cn2nnc(C(=O)Nc3cc(C)ccc3OC)c2N)cc1	7%	74*	-1%	3%
CC(C)(C)OC(=O)N1CCc2nc(N3CCN(c4ncccn4)CC3)ncc2C1	1%	62*	3%	4%
c1cn2cc(-c3ccc4cn[nH]c4c3)nc(Nc3ccc(N4CCOCC4)cc3)c2n1	-6%	.	.	20µM*
CNC1CCC(N(Cc2cccc(-c3ccncc3)c2)C(=O)c2sc3ccccc3c2Cl)CC1 (stereo not drawn)	1%	.	-22%	35µM*!
COc1cccc(-c2nnc3n(Cc4ccc(C)cc4)c(=O)c4ccccc4n23)c1O	-16%	9	6%	-4%
CCOC(=O)c1ccc(NC(=O)C2CCCN(c3ncnc4onc(-c5ccc(F)cc5)c34)C2)cc1 (stereo not drawn)	-21%	-14	10%	1%
CCC(C)(C)c1ccc(CC(C)CN2C[C@@H](C)O[C@@H](C)C2)cc1 (stereo partly drawn)	8%[53.3 µM]	113*	-17%	-51%[57.5 µM]
Cc1nc(SCC(=O)Nc2ccc(Br)cc2)[nH]c(=O)c1Cc1ccccc1	3%	?	i	10%
O=C(Nc1ccccc1-c1cn2c(CN3CCNCC3)csc2n1)c1cnc2ccccc2n1	?	.	-15%	3.5µM*!
CCCNC(=O)C1CCN(Cc2cc3ccccc3n2Cc2ccccc2)CC1	-14%	-13	1%	1%
COc1ccc(CCNc2oc(COc3ccc(Cl)cc3)nc2C#N)cc1OC	?	38	-4%	-1%
CCOC(=O)c1cccc(NC(=O)CC(c2cc(OC)c(OC)c(OC)c2)N2Cc3ccccc3C2=O)c1 (stereo not drawn)	-13%	-8	8%	89µM*
CCCCN(CCCC)S(=O)(=O)c1ccc(C(=O)Nc2sc3c(c2C(N)=O)CCN(CC)C3)cc1	-4%	5	8%	2%
SMILES	FH mod	DRV1 agonist	OvCa metastasis	NTMT1 inh
COc1ccc(NC(=O)Cc2csc(COc3cccc(C)c3)n2)c(OC)c1	-25%	-7	-3%	8%
COCCN1C(=O)c2[nH]nc(-c3c(C)cc(C)cc3O)c2C1c1cccc(O)c1 (stereo not drawn)	3%	85*	7%	13%
Cn1cnc2c(F)c(Nc3ccc(Br)cc3Cl)c(C(=O)NOCCO)cc21	6%	6	10%	89µM*!
CC1=C2C=C(CO)C(CO)CCC2(C)CCC1=O (stereo not drawn)	5%	.	.	5%[57.5 µM]
Cc1cc(O[C@@H](CCC(F)(F)F)c2ccc(C(=O)NCCC(=O)O)cc2)cc(C)c1-c1ccc(C(C)(C)C)cc1	.	.	.	32µM*
Cc1ccc(C)c(Nc2nn3c(=O)c4ccc(C(=O)NCCc5ccccc5)cc4nc3s2)c1	-1%	74*	i	-6%
Cc1ccccc1NCc1cccn1-c1nnc(N2CCOCC2)s1	-33%	16	i	-5%
COc1cccc(N2CCN(c3ncc4c(n3)CCN(Cc3ccc(Br)cc3)C4)CC2)c1	-8%	-9	-3%	50µM*
CCc1ccc(NC(=O)Cn2nnc(C(=O)NCc3ccco3)c2N)cc1	-5%	2	5%	-6%
CNC(=O)c1ccc(NC(=O)c2nsc3ccccc23)cc1	-8%	-7	-1%	40µM*
